Values without a mark were called inactive. Unless noted, how the calls were made is not given here.
Further: test concentration not given here.

One experiment can be described thus: inhibition of PAO1 biofilm formation – strain PAO1, LB-PBS medium, absorbance 600 nm, primary screen (AID 1176). As to conditions: P. aeruginosa PAO1 growth/biofilm, A600, 12 h; higher = more signal.
Take `COc1ccccc1CN1C(=O)c2ccccc2[C@](Cc2ccccc2I)(C(=O)NCC(C)C)[C@@H]1c1ccc(CO)cc1`: the z-score is 0.251.

With `C[N+](C)(C)CCCC[C@@H]1NC(=O)[C@@H]2C[C@H](C(=O)NCc3ccc(F)cc3)[C@H](c3ccc(O)cc3)N2C1=O`, the z-score is 0.683.

As for `CN1C(=O)C2C(C1=O)C1C=C(CCCO)C2C(C2CC2)N1Cc1cccc(OC(F)(F)F)c1` (centres undefined), the z-score was 0.559. Regarding `COC(=O)[C@@]1(Cc2ccccc2)[C@H]2c3cc(C(=O)N(C)C)n(Cc4ccc(S(C)(=O)=O)cc4)c3C[C@H]2CN1C(=O)c1ccccc1`, the z-score was 1.47.

Consider `O=C1c2ccccc2[C@@]2(Cc3ccccc3N(Cc3ccccc3)C2=O)[C@H](c2ccc(CO)cc2)N1Cc1ccccc1Cl`, for which the z-score is -0.425. Still for that read-out and setting: in the case of `O=C1C[C@@](C(=O)NCc2ccccc2)(c2ccc([N+](=O)[O-])cc2)[C@@H](c2ccc(CO)cc2)N1C1CCCCC1` it was -0.0654; in that of `CC(C)c1nc2cc(Br)ccc2c(=O)o1`, 0.13; in that of `CCOC(=O)C1=CCC(c2cc3ccccc3[nH]2)N(CCN2CC(C(=O)OCC)=CCC2c2cc3ccccc3[nH]2)C1` (centres undefined), 0.878. In the case of `O=C(NC1CC1)[C@@H]1c2ccccc2C(=O)N(CC23CC4CC(CC(C4)C2)C3)[C@H]1c1ccc(CO)cc1`, the z-score is 0.338. The same measure, in the same setting: in the case of `N#Cc1ccc(NN2C(C(O)C3CC=CCC3)C=CC3C(=O)N(c4ccccc4)C(=O)C32)cc1` (centres undefined) it was 1.36; in that of `O=C(NCC(O)CO)C1N=C(c2ccc(OCCCO)cc2)N(c2ccccc2)O1` (centres undefined), -1.41.

In the case of `CCCC[C@H]1OB(O)C[C@H]2C1=C(COc1ccccc1)C[C@H]1C(=O)C=CC(=O)[C@H]12`, the z-score is 0.531. As for `COCCn1c(C(=O)N(C)C)cc2c1C[C@H]1CN(C(=O)c3ccccc3)[C@@](Cc3ccc(OC)cc3)(C(=O)OC)[C@@H]21`, the z-score was 0.784.

Another experiment can be described thus: growth modulation of vineyard yeast isolate – strain RM11-1a, OD600, basal, 24 h, primary screen (AID 1177).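 Further: cultures grown under basal conditions with no added stressor.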 Particulars: S. cerevisiae RM11-1a growth, OD600, 24 h; higher = more signal, called active from +8 up or from −8 down.
On to `CC(C)(C)N1CC=CC23O[C@@H]4/C=C\CCCOC(=O)C4[C@H]2C(=O)N(CCCCCO)[C@@H]3C1=O` (some centres undefined), for which the z-score was -0.746. Turning to `COCCCNC(=O)[C@@]1(CCS(=O)(=O)c2ccccc2)COC(c2ccc(OCCCO)cc2)=N1`, the z-score was -0.19. The same measure, in the same setting: the value for `O=C1NC(=O)C2C1C=CC(C(O)c1ccc(B(O)O)cc1)N2Nc1ccc(Cl)cc1Cl` (centres undefined) was 1.48. Still for that read-out and setting: in the case of `CCOc1cc(C(O)C2C=CC3C(=O)N(c4ccccc4)C(=O)C3N2Nc2ccccc2F)ccc1O` (centres undefined) it was 1.78; in that of `O=C1OCCC=C[C@H]2OC34C=CCN(c5ccc6ccccc6c5)C(=O)[C@H]3N(CCO)C(=O)[C@@H]4C12` (some centres undefined), 0.0789; in that of `CN(C)CCCNC(=O)[C@@]1(Cc2ccccc2I)c2ccccc2C(=O)N(C2CCCCC2)[C@H]1c1ccc(CO)cc1`, 0.996. `COc1ccc(C#Cc2ccc3c(c2)[C@]2(C(=O)N3)[C@H](C(=O)O)[C@H]3C(=O)O[C@H](c4ccccc4)[C@H](c4ccccc4)N3[C@@H]2c2ccccc2OCCO)cc1`: the z-score is 2.48. Turning to `COCCOC(=O)N1C(=O)[C@@]2(c3cc(C#CC4(O)CCCCCC4)ccc31)[C@H](c1ccc(O)cc1)N1[C@H](c3ccccc3)[C@H](c3ccccc3)OC(=O)[C@H]1[C@@H]2C(=O)N1CCCCCCC1`, the z-score was 0.478. Take `[N-]=[N+]=Nc1ccccc1[C@@H]1OC(c2ccc(OCCCO)cc2)=N[C@]1(Cc1ccccc1)C(=O)NCCN1CCOCC1`: the z-score is -0.158. Still for that read-out and setting: in the case of `CCCCC(O)C1C=CC2C(=O)N(c3ccccc3)C(=O)C2N1Nc1ccccc1` (centres undefined) it was 0.632; in that of `CC=CC(O)C1C=CC2C(=O)NC(=O)C2N1Nc1ccc(Cl)cc1Cl` (centres undefined), 1.52. As for `COC(=O)[C@H](Cc1ccccc1)N1CC2=CCCC=C[C@@H]2[C@H]1[C@H](O)Cc1ccccc1`, the z-score was -0.77. Still for that read-out and setting: the value for `Cc1ccc(S[C@]2(C(=O)NC(C)C)CC(=O)N(C3CCCCC3)[C@@H]2c2ccc(CO)cc2I)cc1` was 1.16.

As to `CCCNC(=O)[C@@]1(c2ccc([N+](=O)[O-])cc2)CC(=O)N(C(C)C)[C@@H]1c1ccc(CO)cc1`, the z-score was -0.355. The same measure, in the same setting: in the case of `COC(=O)[C@@]1(Cc2ccc(OC)cc2)[C@H]2c3cc(C(=O)N(C)C)[nH]c3C[C@H]2CN1C(=O)c1ccccc1` it was 0.68. On the same count and under the same terms, in the case of `O=C1N(CCS(=O)(=O)c2ccccc2)c2ccccc2C[C@]12N=C(c1ccc(OCCCO)cc1)O[C@@H]2c1ccccc1` it was 2.74.
